Measured values published in the supplement of paper PMC13380429.

Test system: Vero E6 infected with SARS-CoV-2
Experiment: inhibition of SARS-CoV-2 cytopathic effect; higher = more antiviral protection, active = above 15
Conditions: 48 h

Measured: inhibition of SARS-CoV-2 cytopathic effect

COCc1nnc(N2CC(Oc3ccc(F)cc3Cl)C2)n1-c1ccc(OC)nc1
inactive: 1 nM -1.23% | 8.33 nM -3.96% | 100 nM -0.12% | 833.33 nM -1.42% | 10000 nM -1.43%

COc1ccc(/C=C/CCCCOc2ccc(C(=O)c3cccc(C(=O)O)c3)cc2CCC(=O)O)cc1
inactive: 1 nM 2.26% | 8.33 nM 1.45% | 100 nM 0.3% | 833.33 nM -3.65% | 10000 nM -3.88%

O=C(CCCCCCC(=O)Nc1cccnc1)NO [pyroxamide]
inactive: 1 nM 0.71% | 8.33 nM -1.1% | 100 nM 0.72% | 833.33 nM -1.43% | 10000 nM -5.97%

CN1CCC[C@@H]1Cc1c[nH]c2ccc(CCS(=O)(=O)c3ccccc3)cc12 [eletriptan]
inactive: 1 nM -0.44% | 8.33 nM 1.24% | 100 nM 2.14% | 833.33 nM -1.16% | 10000 nM -2.89%

CCN(C(=O)c1c(O)c2c(Cl)cccc2n(C)c1=O)c1ccccc1 [laquinimod]
inactive: 1 nM 1.55% | 8.33 nM -0.45% | 100 nM 0.71% | 833.33 nM -5.3% | 10000 nM -6.25%

Cc1ccc(Cl)cc1N(CC(=O)Nc1c(F)cccc1F)S(C)(=O)=O
inactive: 1 nM 2.5% | 8.33 nM -2.01% | 100 nM -1.24% | 833.33 nM 0.27% | 10000 nM -0.21%

NC(=O)NO [hydroxyurea]
inactive: 1 nM 0.66% | 8.33 nM -0.23% | 100 nM 0.03% | 833.33 nM 0.46% | 10000 nM 1.29%

OC[C@H]1O[C@@H](n2cnc3c(N[C@H]4CCC[C@@H]4O)ncnc32)[C@H](O)[C@@H]1O
inactive: 1 nM 4.79% | 8.33 nM 4.09% | 100 nM 3.63% | 833.33 nM -0.63% | 10000 nM 0.91%

OC[C@H]1O[C@@H](n2cnc3c(NC4CCCC4)ncnc32)[C@H](O)[C@@H]1O [N6-cyclopentyladenosine]
inactive: 1 nM 0.37% | 8.33 nM 0.93% | 100 nM 1.63% | 833.33 nM 4.59% | 10000 nM 1.5%

COc1ccccc1OCC(O)CN1CCN(CC(=O)Nc2c(C)cccc2C)CC1 (stereo not given) [ranolazine]
inactive: 1 nM 0.1% | 8.33 nM -0.38% | 100 nM -2.33% | 833.33 nM 0.17% | 10000 nM -0.73%

O=c1c2ccccc2[se]n1-c1ccccc1 [ebselen]
inactive: 1 nM 0.19% | 8.33 nM 3.3% | 100 nM 2.73% | 833.33 nM 3.17% | 10000 nM -3.01%

CSc1ccc(C(=O)/C=C/c2cc(C)c(OC(C)(C)C(=O)O)c(C)c2)cc1 [elafibranor]
inactive: 1 nM -1.98% | 8.33 nM 1.58% | 100 nM -1.18% | 833.33 nM 2.15% | 10000 nM 3.31%

COc1cccc2c1C(=O)c1c(O)c3c(c(O)c1C2=O)C[C@@](O)(/C(CO)=N/NC(=O)CCCCCN1C(=O)C=CC1=O)C[C@@H]3O[C@H]1C[C@H](N)[C@H](O)[C@H](C)O1 [aldoxorubicin]
inactive: 1 nM -2.6% | 8.33 nM -0.32% | 100 nM 0.6% | 833.33 nM 4.67% | 10000 nM -1.37%

CC(C)=CCC[C@]1(C)C=Cc2c(O)c3c(c(CC=C(C)C)c2O1)O[C@]12C(=C[C@@H]4C[C@H]1C(C)(C)O[C@@]2(C/C=C(/C)C(=O)O)C4=O)C3=O [gambogic-acid]
inactive: 1 nM 2.13% | 8.33 nM -0.37% | 100 nM 0.38% | 833.33 nM 4.87% | 10000 nM -14.3%

CCc1cc(/C(C)=N/OCc2ccc(C3CCCCC3)c(C(F)(F)F)c2)ccc1CN1CC(C(=O)O)C1 [siponimod]
inactive: 1 nM -0.21% | 8.33 nM -1.67% | 100 nM -0.01% | 833.33 nM -0.18% | 10000 nM 1.37%
